PLK1 PBD inh – blocks phosphopeptide binding to human PLK1 polo-box domain; Plk1 PBD binding of FITC phosphopeptide, fluorescence polarization; Potency, µM, without a hit: max response, negative = inhibition, hits mostly inhibitors; 360,000 tested, 2.8% active; AID 720504; further: series mostly up to about 57 µM; on the % scale 0 is the no-effect control and ±100 the full control effect; nearly all actives have a fitted effect of over 65% in size
HP1b binding inh – blocks HP1-beta chromodomain binding to methylated histone tails | P83916 | AlphaScreen HP1-beta / biotin-H3K9me3 peptide binding | Potency, µM (highest dose often 114 µM), inactives show at the highest dose activity change, negative = inhibition, most hits filed as inhibitors | 390,000 tested, 0.56% active | AID 540317; further: nearly all actives have a fitted effect of over 70% in size
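Compound inhibition of the preformed complex between 50 nM HP1-beta and 50 nM biotinylated H3K9me3 peptide was read by AlphaScreen. Buffer was PBS pH 7.4 with 0.01% Tween-20. Incubations ran 30 min at room temperature, with 10 ug/mL donor/acceptor beads.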
JMJD2A Tudor – blocks the human JMJD2A Tudor domain; AlphaScreen JMJD2A-Tudor / H3K4me3 peptide binding; Potency, µM (series often up to 114 µM), inactives show at the highest dose activity change, negative = inhibition, hits mostly inhibitors; 390,000 tested, 4.4% active; further: on the % scale 0 is the no-effect control and ±100 the full control effect; nearly all actives have a fitted effect of over 50% in size
Target sequence (O75164 whole entry, looked up, the tested form may be a part): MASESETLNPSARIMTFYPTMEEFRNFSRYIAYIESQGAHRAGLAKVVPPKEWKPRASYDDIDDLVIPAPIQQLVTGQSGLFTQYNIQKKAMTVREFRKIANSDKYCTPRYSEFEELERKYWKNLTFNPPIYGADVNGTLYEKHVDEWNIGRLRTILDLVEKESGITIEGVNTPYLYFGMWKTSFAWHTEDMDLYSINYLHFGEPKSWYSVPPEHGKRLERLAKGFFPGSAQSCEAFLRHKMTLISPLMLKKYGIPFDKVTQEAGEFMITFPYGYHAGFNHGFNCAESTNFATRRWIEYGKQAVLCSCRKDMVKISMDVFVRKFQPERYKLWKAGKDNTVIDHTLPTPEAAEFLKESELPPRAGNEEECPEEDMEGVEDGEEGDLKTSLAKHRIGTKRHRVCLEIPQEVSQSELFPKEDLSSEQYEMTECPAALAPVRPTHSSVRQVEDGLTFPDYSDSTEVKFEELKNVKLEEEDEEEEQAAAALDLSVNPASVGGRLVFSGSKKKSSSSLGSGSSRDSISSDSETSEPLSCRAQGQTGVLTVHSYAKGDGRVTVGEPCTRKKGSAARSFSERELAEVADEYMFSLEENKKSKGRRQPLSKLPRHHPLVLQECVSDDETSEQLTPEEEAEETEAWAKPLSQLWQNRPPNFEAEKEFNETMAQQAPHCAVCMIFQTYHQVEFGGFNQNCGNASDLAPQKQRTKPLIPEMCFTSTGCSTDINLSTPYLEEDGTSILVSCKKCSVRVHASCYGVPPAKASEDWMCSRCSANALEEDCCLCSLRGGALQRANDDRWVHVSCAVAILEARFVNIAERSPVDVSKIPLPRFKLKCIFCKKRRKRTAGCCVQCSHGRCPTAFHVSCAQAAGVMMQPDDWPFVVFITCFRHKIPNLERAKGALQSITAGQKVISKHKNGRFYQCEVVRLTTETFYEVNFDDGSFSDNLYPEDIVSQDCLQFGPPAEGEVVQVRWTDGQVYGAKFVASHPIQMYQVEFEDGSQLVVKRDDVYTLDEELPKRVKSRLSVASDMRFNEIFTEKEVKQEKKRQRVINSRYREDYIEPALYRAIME
BAZ2B block – inhibitors of human BAZ2B bromodomain; 360,000 tested, 4.4% active; AlphaScreen BAZ2B-H3K14Ac peptide displacement; Potency, µM (series often up to 114 µM), inactives show at the top dose activity change, negative = inhibition, usual class: inhibitors; AID 504333; further: on the % scale 0 is the no-effect control and ±100 the full control effect; nearly all actives have a fitted effect of over 60% in size
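Protein-peptide AlphaScreen: BAZ2B 50 nM, b-H3K14Ac 50 nM, 1x PBS pH 7.4 + 0.01% Tween-20. Preincubation 30 min RT; cpd 30 min RT (top 110 uM); beads 20 min RT, light-protected.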
L3MBTL1 block – inhibitors of human L3MBTL1; Q9Y468; Potency, µM (top dose mostly 57.1 µM), inactives show top-dose activity, negative = inhibition, hits mostly inhibitors; AlphaScreen L3MBTL1–H3K9me1 peptide binding; 230,000 tested, 0.66% active; further: on the % scale 0 is the no-effect control and ±100 the full control effect; nearly all actives have a fitted effect of over 60% in size
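L3MBTL1 50 nM + b-AHA-H3(1-15)K9me1 75 nM, 30 min RT; compound added, 30 min RT; streptavidin donor/Ni-chelate acceptor beads 10 ug/mL each final, 30 min RT dark; AlphaScreen read.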
VDR inhibitor – blocks the human vitamin D receptor. AID 504847. 400,000 tested, 0.93% active. Potency, µM, for inactives: max response, negative = inhibition, most hits filed as inhibitors. P11473. VDR-SRC2-3 peptide fluorescence polarization, 2 h; further: on the % scale 0 is the no-effect control and ±100 the full control effect
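Fluorescence polarization assay measuring small-molecule disruption of VDR binding to the coregulator peptide SRC2-3. Compounds were pin-transferred (23 nl) into the reagent mix and incubated 2 h at room temperature before reading.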
An asterisk follows results filed as active; [ ] = another dose, or the depositor's remark. Compounds with a hit are over-represented: about 6.9% of the library has one in this group of screens. The call rests on the fitted dose curve; in most records, active means well fitted curve in the direction sought with a large enough effect; inconclusive means small, poorly fitted or top-dose-only effect, or another doubt; inactive means no such curve, though single readings can be large; an effect the other way counts as inactive or inconclusive. Potency means the concentration at half of the fitted maximal effect.

`COc1ccc(NC(=O)N2CC[C@@]3(CCCN(C(=O)c4cc(C(F)(F)F)cc(C(F)(F)F)c4)C3)C2)cc1` gave VDR inhibitor 0%.
`Cc1c(C(=O)OC2CCCCC2)[nH]c2c1C(=O)CC(c1ccccc1)C2` (stereo not drawn) gave HP1b binding inh 27%, JMJD2A Tudor -19%, BAZ2B block 1% and VDR inhibitor 5%.
Screening CCCCC1(Br)C(=O)N(c2ccccc2)N(c2ccccc2)C1=O returned PLK1 PBD inh inconclusive, HP1b binding inh inconclusive, JMJD2A Tudor 18µM*, BAZ2B block inconclusive, L3MBTL1 block -4% and VDR inhibitor 71µM*.
Screening CCc1cccc(OCC2Cn3c(nc4c3c(=O)[nH]c(=O)n4C)O2)c1 (stereo not drawn) returned PLK1 PBD inh 1%, HP1b binding inh 23%, JMJD2A Tudor -3%, BAZ2B block 6%, L3MBTL1 block 23% and VDR inhibitor -13%.
Screening O=C(O)CCc1ccc(-c2ccc(F)cc2)n1CC(=O)O returned PLK1 PBD inh -17%, HP1b binding inh 21%, JMJD2A Tudor -29%, BAZ2B block -2%, L3MBTL1 block -15% and VDR inhibitor -8%.
`COc1ccc(NC(=O)CSc2sc3c(O)cc(=O)[nH]c3c2C#N)c(OC)c1` gave PLK1 PBD inh inconclusive, HP1b binding inh inconclusive, JMJD2A Tudor inconclusive, BAZ2B block 79µM* and VDR inhibitor -12%.
For CCOC(=O)c1cc(-c2ccc(OC)cc2)n(CCC(=O)Nc2ccccc2OC)c1C the results were HP1b binding inh 28%, JMJD2A Tudor 28µM*, BAZ2B block 79µM* and VDR inhibitor 1%.
Cc1cc(C)n2nc(C(=O)OCC(=O)c3cc(C)n(C)c3C)nc2n1 was read as PLK1 PBD inh -11%, HP1b binding inh -6%, JMJD2A Tudor 56µM*, BAZ2B block 50µM*, L3MBTL1 block inconclusive and VDR inhibitor 4%.
`O=[S+]([O-])(NC[C@H]1CCC[C@H](CN[S+](=O)([O-])c2c(F)cccc2F)C1)c1ccc2c(c1)OCCO2` gave JMJD2A Tudor -14%.
`O=C(O)CC(C(=O)O)N1C(=O)/C(=C/c2ccc(-c3nc4ccccc4s3)o2)SC1=S` (stereo not drawn) gave PLK1 PBD inh -8%, HP1b binding inh 28µM*, JMJD2A Tudor 50µM*, BAZ2B block 50µM*, L3MBTL1 block 4.5µM* and VDR inhibitor 50µM*.
Screening COc1ccccc1OC(C)C(=O)N1CC(=O)Nc2ccccc21 (stereo not drawn) returned PLK1 PBD inh -9%, HP1b binding inh -2%, JMJD2A Tudor -13%, BAZ2B block -15% and VDR inhibitor -5%.
CCOc1ccc(OCCn2c(=S)[nH]c3ccccc32)cc1 was read as PLK1 PBD inh 13µM*, HP1b binding inh inconclusive, JMJD2A Tudor inconclusive, BAZ2B block 50µM*, L3MBTL1 block -10% and VDR inhibitor inconclusive.
O=C(O)c1ccc(-c2nc(-c3ccccc3)c(-c3ccccc3)[nH]2)cc1 was read as PLK1 PBD inh inconclusive, HP1b binding inh 40µM*, JMJD2A Tudor 79µM*, BAZ2B block inconclusive, L3MBTL1 block -6% and VDR inhibitor -13%.
For CC(C)C[C@@H](CNC(=O)OC(C)(C)C)NC(=O)c1nc[nH]c1C(=O)N[C@@H](CC(C)C)C(=O)CNC[C@H](CC(C)C)NC(=O)c1nc[nH]c1C(=O)N[C@@H](Cc1c[nH]c2ccccc12)C(=O)OC(C)(C)C the results were PLK1 PBD inh -8%, HP1b binding inh 21%, JMJD2A Tudor -34%, L3MBTL1 block -5% and VDR inhibitor 4%.
`COc1ccc(Nc2nc(NC(C)(C)C)nc(N3CCCC3)n2)c(OC)c1` gave PLK1 PBD inh -7%, HP1b binding inh inconclusive, JMJD2A Tudor 28µM*, BAZ2B block 35µM* and VDR inhibitor 7%.
`CCOC(=O)c1c(C)oc2c1cc(NS(=O)(=O)c1ccc(C(=O)O)cc1)c1ccccc12` gave PLK1 PBD inh 27µM*, HP1b binding inh -22%, JMJD2A Tudor -21%, BAZ2B block -29% and VDR inhibitor -2%.
Screening CC1CCN(C2=C(NS(=O)(=O)c3ccc(Br)cc3)C(=O)c3ccccc3C2=O)CC1 returned PLK1 PBD inh -19%, HP1b binding inh 6.3µM*, JMJD2A Tudor 8.9µM*, BAZ2B block 4.5µM* and VDR inhibitor -25%.
Screening O=C(CSc1ncccn1)NCc1cccs1 returned PLK1 PBD inh -2%, HP1b binding inh 27%, JMJD2A Tudor -6%, BAZ2B block -23%, L3MBTL1 block 0% and VDR inhibitor -17%.
For Cc1ccc(C)[n+](CC(=O)c2ccc(-c3ccccc3)cc2)c1 the results were PLK1 PBD inh -7%, HP1b binding inh 29%, JMJD2A Tudor -18%, BAZ2B block -13%, L3MBTL1 block 15% and VDR inhibitor 14%.
O=S1(=O)CC(O)C(O)CS1 (stereo not drawn) was read as PLK1 PBD inh 11µM*.
`COc1cc(CN2CCN(Cc3cccc(OC)c3OC)CC2)cc(OC)c1` gave PLK1 PBD inh -2%, HP1b binding inh 35µM*, JMJD2A Tudor 4µM*, BAZ2B block 18µM* and VDR inhibitor 11%.
`Cc1ccc(Cl)cc1-n1c(=O)c2sc3ccccc3c2n(CC(=O)NC2CCCCC2)c1=O` gave HP1b binding inh 24%, JMJD2A Tudor -17%, BAZ2B block -4% and VDR inhibitor 17%.
`Cc1ccc2nc(-c3ccc(F)cc3)c(Cc3ccccc3C(F)(F)F)n2c1` gave PLK1 PBD inh 3%.
For CC(C(=O)N(C)Cc1ccccc1)N1CCN(C/C=C/c2ccccc2)CC1 (stereo not drawn) the results were PLK1 PBD inh -15%, HP1b binding inh inconclusive, JMJD2A Tudor 1.6µM*, BAZ2B block 35µM*, L3MBTL1 block -4% and VDR inhibitor -9%.
Cn1c(SCC(=O)N2CCCc3ccccc32)ncc(C(=O)Nc2ccccc2)c1=O was read as HP1b binding inh 57%, JMJD2A Tudor 0%, BAZ2B block 3% and VDR inhibitor 10%.
For COC(=O)CN1C(=S)N(c2ccc(OC)cc2)C(=O)/C1=C/c1ccc(OC)cc1 the results were PLK1 PBD inh -11%, HP1b binding inh 7%, JMJD2A Tudor -33%, BAZ2B block -35%, L3MBTL1 block -3% and VDR inhibitor -17%.
`CSc1ccccc1NC(=O)CCS(=O)(=O)c1nc(-c2ccc3c(c2)OCO3)cc(C(F)(F)F)n1` gave HP1b binding inh 68%, JMJD2A Tudor -13%, BAZ2B block 0% and VDR inhibitor inconclusive.

Source: PubChem BioAssay (National Center for Advancing Translational Sciences (NCATS))
